Screening results (PubChem BioAssay)
Only some compounds are listed: those with a hit (about 2.8% of all), similar ones and a draw of the others.
HepG2 tox – counter-screen for TGF-b inhibitors: cytotoxicity in HepG2 cells. Potency, µM (doses to about 46.1 µM), for the others: at the highest dose activity change, negative = cytotoxicity, usual class: cytotoxic. HepG2 CAGA-GFP viability, ATP luminescence, 18 h. hit rate 0.76% among 410,000
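CellTiter-Glo luminescence gave cytotoxicity after 18 hours at 37 degrees C. The cells were HepG2 CAGA-GFP in 1% FBS DMEM, stimulated with 500 pg/mL TGF-beta after compound addition. %Activity was normalised to no-cell wells (complete cell-killing) and DMSO (no toxicity), and curves were fitted and classified.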
HttQ103 aggreg – mutant huntingtin aggregation inhibition; PC12 HttQ103-GFP aggregates, Acumen cytometry, 40 h; Potency, µM (top dose mostly 46.1 µM), inactives show top-dose activity change, negative = inhibition, actives largely listed as inhibitors; hit rate 1.1% among 220,000; further: on the % scale 0 is the no-effect control and ±100 the full control effect; nearly all actives have a fitted effect of over 60% in size
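Inducible Q103 Huntingtin exon 1–GFP PC12 line, 1500 cells/well in phenol red free DMEM with 5% equine and 5% calf serum. Tebufenozide 100 nM induced expression; compounds titrated; aggregates quantified by cytometry.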
HTT ATP protect – protects HTT-Q103 PC12 cells, measured by ATP; PC12 HTT-Q103 induced, cytoprotection, ATP luminescence, 40 h; Potency, µM (doses to about 56.4 µM), for inactives: cytoprotection (ATP increase), most hits filed as activators; hit rate 0.14% among 230,000; further: % of control where 0% means no effect; nearly all actives have a fitted effect of over 45% in size
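Rat PC12, Q103 Htt exon1-GFP fusion, ecdysone promoter; tebufenozide inducer 100 nM final; compound titration; qHTS, 1500 cells/well; ATPlite luminescent read.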
TGFb inhibitor – inhibitors of TGF-b signaling | AID 588855 | hit rate 1.2% among 410,000 | HepG2 CAGA-GFP TGF-b/SMAD3 reporter, GFP fluorescence, 18 h; TGF-beta stimulated, 500 pg/mL final | Potency, µM (top dose mostly 46.1 µM), without a hit: at the top dose activity, negative = inhibition, hits mostly inhibitors; further: on the % scale 0 is the no-effect control and ±100 the full control effect; nearly all actives have a fitted effect of over 65% in size
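HEPG2 CAGA-GFP reporter cells (1000/well, DMEM with 1% FBS) received compounds, then recombinant TGF-beta at 500 pg/mL final for 18 hours at 37 degrees C. Per-cell GFP summed per well was normalised to unstimulated and stimulated DMSO controls before curve fitting.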
ATXN2 expr inh – ATXN2 expression inhibition | hit rate 0.72% among 360,000 | AID 1745845 | HEK-293 ATXN2-luciferase reporter, luminescence, 24 h | Potency, µM (doses to about 57 µM), for inactives: at the highest dose activity change, negative = inhibition, actives largely listed as inhibitors; further: on the % scale 0 is the no-effect control and ±100 the full control effect; nearly all actives have a fitted effect of over 55% in size
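ATXN2-luciferase reporter cells (luciferase flanked by upstream and downstream ATXN2 gene portions) were treated 24 h at 37 °C with compounds at up to 57 uM. SteadyGlo luminescence gave expression; GF-AFC fluorescence gave viability.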
S2 tox – viability counter-screen for ATXN expression inhibitors; hit rate 0.49% among 400,000; AID 651635; Potency, µM (series often up to 56.7 µM), hits mostly cytotoxic; S2 cells (HEK-293 line with an ATXN2-luciferase reporter) viability, CellTiter-Fluor protease fluorescence, 24 h; further: nearly all actives have a fitted effect of over 40% in size
* hit, by the source's call; i = inactive; u = inconclusive; x = no result shown; [ ] = remark or other dose. The call rests on the fitted dose curve; in most records, active means well fitted curve in the direction sought with a large enough effect; inconclusive means small, poorly fitted or top-dose-only effect, or another doubt; inactive means no such curve, though single readings can be large; an effect the other way counts as inactive or inconclusive. Potency means the concentration at half of the fitted maximal effect.

SMILES | HepG2 tox | HttQ103 aggreg | HTT ATP protect | TGFb inhibitor | ATXN2 expr inh | S2 tox
CN(C)CCOc1nc(-c2ccccc2)nc2c1oc1ccccc12 | -45.5% | 22.4µM* | -44.3% | u | u | i
CCN(CC)C(=O)C1CCCN(c2ncnc3c2cnn3-c2cccc(C)c2)C1 (stereo unspecified) | -18.5% | -4.7% | -22.1%[10 µM] | -6.2% | -27.6% | i
Cc1ccc2c(c1)ncc[n+]2CC(=O)c1ccc(Cl)cc1Cl | -4.4% | x | x | 6.7% | x | x
COc1cc(/C=N/NS(=O)(=O)c2ccc3ccccc3c2)ccc1OCc1ccc(C(=O)O)cc1 | -28.1% | -25.6%[9.22 µM] | -14.1%[10 µM] | -6.0% | -1.8% | i
CN1CCN(CCNC(=O)Nc2ccccc2C(F)(F)F)CC1 | 27.1% | -13.8% | 9.2%[10 µM] | 2.1% | -6.1% | i
O=C(CON=C1c2ccccc2-c2ccccc21)NC12CC3CC(CC(C3)C1)C2 | 35.2% | 11.2µM* | -5.8%[10 µM] | u | -0.6% | i
O=C1CCC[C@@H]2CC(Nc3ccccc3)C[C@@H]3CCN1[C@H]23 (stereo partly specified) | 9.0% | x | x | -15.3% | x | x
Cc1ccc(/C=C2/Sc3ccccc3N(CC(=O)NCC3CCCO3)C2=O)cc1 (stereo unspecified) | -12.3% | x | x | -0.2% | -19.6% | u
O=C(N/N=C1/C[C@@H](O)[C@@H](O)[C@@H]2[C@@H]3C(=O)N(C[C@@H]4CCCO4)C(=O)[C@H]3CC[C@H]12)OCc1ccccc1 | x | x | -34.8%[10 µM] | x | x | x
Cc1cc(N(C)C)ccc1/C=C/c1ccnc2ccccc12 | -2.2% | x | x | 29.0% | x | x
Cc1ccc2c(c1)c(=O)c1ccccc1n2CCCC(=O)Nc1ccc(C)c(F)c1 | -17.2% | x | x | 6.31µM* | 0.0% | x
O=C(COc1ccccc1)N/N=C/c1ccc([N+](=O)[O-])o1 | 11.2µM* | -16.3% | -8.7%[1.9 µM] | 11.2µM* | x | u
O=C(c1ccccc1)N1CCSC1=S | -4.6% | 1.2% | -1.0% | -1.8% | -0.9% | i
COc1ccc(N2C(=O)CC(Sc3nc4ccccc4s3)C2=O)cc1OC (stereo unspecified) | -30.0% | 15.8%[9.22 µM] | 3.4%[10 µM] | -2.6% | x | 31.6µM*
O=C1c2cccc3c(O)ccc(c23)C(=O)N1Cc1ccccc1 | -37.8% | 10µM* | -34.3% | -114.0% | 0.9% | x
Cc1cc(C)n(CCC(=O)N/N=C/c2c(O)ccc3ccccc23)n1 | -33.5% | u | -66.9%[10 µM] | u | x | 10µM*
C/C(=N\NC(=O)c1ccccc1NC(=O)c1ccc(Cl)cc1)c1ccncc1 | 1.26µM* | -15.9% | -185.0% | 3.7% | x | i
O=C(Nc1ccccc1Cl)N1CCN(c2ccc3nnc(-c4ccccc4)n3n2)CC1 | -1.4% | u | -29.5% | -7.6% | u | i
CC(C)(C)c1ccc(C2NC(=O)c3n[nH]c(-c4cccs4)c32)cc1 (stereo unspecified) | 11.2µM* | x | x | u | x | x
O=C(COC(=O)Cc1ccccc1F)Nc1cc(S(=O)(=O)N2CCOCC2)ccc1N1CCCC1 | -34.7% | 2.9% | -13.6%[1.9 µM] | -13.8% | 3.3% | 1µM*
C=CC(=O)N1CCc2ccc(-n3c(=O)ccc4cnc5ccc(-c6cnn(C)c6)cc5c43)cc21 | x | x | x | x | 15.3µM* | x
COc1cc(OC)c(S(=O)(=O)NCc2cccnc2)cc1NC(C)=O | -18.9% | -4.4% | -7.4% | -19.8% | x | i
COc1ccc(C(=O)C2CCN(C(=S)Nc3ccc(F)cc3)CC2)cc1 | -15.4% | -31.6% | 2.51µM* | u | 7.3%[11.3 µM] | i
Cc1cc(Nc2nnnn2-c2ccccc2)n(-c2ccc(Cl)cc2)n1 | 2.82µM* | 15.8µM* | 9.4%[10 µM] | 12.6µM* | -10.2% | i
COCCNC(=O)CN(C(=O)CCC(=O)Nc1ccccn1)c1ccccc1F | 0.2% | 0.0045µM* | -16.9% | -9.2% | u | i
SMILES | HepG2 tox | HttQ103 aggreg | HTT ATP protect | TGFb inhibitor | ATXN2 expr inh | S2 tox
CCOC(=O)c1ccc(NC(=S)NC2CC(C)(C)NC(C)(C)C2)cc1 | 11.2µM* | -5.7% | -14.3% | u | u | u
O=c1[nH]cnc2nc(-c3ccccc3)c(-c3ccccc3)nc12 | 3.0% | 14.1µM* | -3.9%[10 µM] | -14.0% | -7.5% | i
O=C(CS(=O)Cc1ccco1)NC/C=C\COc1cc(CN2CCCCC2)ccn1 (stereo unspecified) | x | x | x | x | 6.0% | i
O=C(O)C[C@H](O)C[C@H](O)C=Cc1c(C2CC2)nc2ccccc2c1-c1ccc(F)cc1 | x | x | x | x | 33.1% | x
O=C1NC[C@@H](CCCCN2C[C@H](Cc3ccccc3)N(Cc3ccccc3)C(=O)C2=O)N(CC2CCCCC2)C1=O | x | x | x | x | 8.1% | i
O=C(NCc1ccccn1)c1ccc(=O)oc1 | -4.3% | 2.82µM* | -79.4%[10 µM] | 5.8% | -0.9% | i
Cc1nc2c(-c3ccccc3)c(C)[nH]n2c(=O)c1Cc1ccc(C(C)C)cc1 | -39.4% | x | x | -9.5% | u | i
O=C(O)C1CCCC1 | -13.9% | x | x | -32.8% | x | x
O=C(Nc1nnc(-c2ccc3c(c2)OCCO3)o1)c1ccc(Cc2ccccc2)cc1 | -23.3% | u | -46.6% | u | u | 25.1µM*
O=C(Nc1ccc(OCC(F)(F)C(F)F)c(C(F)(F)F)c1)c1ccccc1O | -93.4% | 5.01µM* | -2.6%[10 µM] | u | u | u
CNC(=S)/N=C/NOCc1ccc(Cl)cc1Cl | -13.1% | 7.94µM* | -32.9%[10 µM] | 14.1µM* | -22.2%[11.3 µM] | u
N=c1ccn(Cc2ccc(Cl)cc2Cl)cc1 | -21.2% | 7.08µM* | -38.8% | u | u | i
O=C(O)c1ccc(-c2c[nH]c3ncc(-c4ccccc4)cc23)cc1C1CCCC1 | x | x | x | x | 3.9% | x
C=CC[C@H](CC(=O)N(CCO)Cc1ccccc1)C(=O)NC[C@H](OC(=O)[C@@H](CC=C)Cc1ccc(F)cc1)c1ccccc1 | -40.3% | x | x | u | u | 25.1µM*
COc1ccc(-c2cc(C(F)(F)F)c3c(N)c(C(=O)NCCSC)sc3n2)cc1 | -14.6% | x | x | 17.8% | -34.9% | x
Cc1ccc2c(C)c(C(=O)N(Cc3ccccc3)C3CCS(=O)(=O)C3)oc2c1 (stereo unspecified) | -3.5% | x | x | 9.4% | -9.3% | i
CCOC(=O)c1ccc(NC(=S)N2CCN(CCNC3=CC(=O)CC(C)(C)C3)CC2)cc1 | -6.3% | 5.4% | -4.2% | 0.0% | -14.9% | i
Cc1ccccc1OCC(=O)N/N=C/c1cc2ccccc2nc1Cl | -18.9% | -21.6% | -41.9% | -12.7% | 5.6% | i
CCCCc1ccc(NC(=S)NCc2cccc(OC)c2)cc1 | -16.7% | -4.9%[9.22 µM] | -54.3% | u | -16.8% | i
O=C/C=C/c1c(-c2ccccc2)cc2oc3ccccc3cc1-2 | 15.8µM* | x | x | 11.2µM* | u | u
O=C(c1cc(Br)ccc1O)N(Cc1ccco1)Cc1cccs1 | -55.9% | x | x | u | x | x
COc1ccc(NC(=S)N2CCC(C(=O)c3ccc(OC)cc3)CC2)cc1 | -17.3% | x | x | -7.2% | 0.9% | i
Cc1ccc(-c2nc(NC(=O)CSc3nnc(C)s3)ns2)cc1 | -15.9% | u | 0.2% | 7.9% | 20.1% | i
